From PubChem BioAssay (NCI)
Compounds without any hit were thinned out: in the full panel of roughly 83,000, 20% have a hit.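 Step 1: grow cells in 96-well plates. Step 2: add test compound at a single concentration. Step 3: incubate 48 h. Step 4: record percent growth.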 Unmarked numbers belong to inactive results. Calls of active or inactive are those of the source. The calls were made as follows: active = growth percent below 10; inactive = the rest.

Legend:
Test in all cases: NCI-60 one-dose screen, 48 h (100 = growth as untreated, 0 = no growth, -100 = all killed)
Conditions in all cases: 10 µM unless noted
NCI-H23 lung = tested on: NCI-H23 lung
NCI-H226 lung = tested on: NCI-H226 lung
NCI-H322M lung = tested on: NCI-H322M lung
HOP-62 NSCLC = tested on: HOP-62 NSCLC
NCI-H460 lung = tested on: NCI-H460 lung
HOP-92 NSCLC = tested on: HOP-92 NSCLC
NCI-H522 lung = tested on: NCI-H522 lung
A549/ATCC NSCLC = tested on: A549/ATCC NSCLC
786-0 renal = tested on: 786-0 renal
COLO 205 colon = tested on: COLO 205 colon
DU-145 prostate = tested on: DU-145 prostate
K-562 leukemia = tested on: K-562 leukemia
MALME-3M melanoma = tested on: MALME-3M melanoma
MDA-MB-231 breast = tested on: MDA-MB-231 breast
RXF 393 renal = tested on: RXF 393 renal
SF-268 CNS = tested on: SF-268 CNS
SF-295 CNS = tested on: SF-295 CNS
SF-539 CNS = tested on: SF-539 CNS
UACC-257 melanoma = tested on: UACC-257 melanoma
M14 melanoma = tested on: M14 melanoma

Compound | growth (NCI-H23 lung) | growth (NCI-H226 lung) | growth (NCI-H322M lung) | growth (HOP-62 NSCLC) | growth (NCI-H460 lung) | growth (HOP-92 NSCLC) | growth (NCI-H522 lung) | growth (A549/ATCC NSCLC) [%] | growth (786-0 renal) | growth (COLO 205 colon) | growth (DU-145 prostate) | growth (K-562 leukemia) | growth (MALME-3M melanoma) | growth (MDA-MB-231 breast) | growth (RXF 393 renal) | growth (SF-268 CNS) | growth (SF-295 CNS) | growth (SF-539 CNS) | growth (UACC-257 melanoma) [%] | growth (M14 melanoma)
C#CCOc1ccc(-c2csc(NC(=O)C=C)n2)cc1NS(=O)(=O)c1cccc2c(N(C)C)cccc12 | 56.4% | 33.1% | 87.6% | 93.2% | 81.2% | 0.234% (active) | 29.9% | 65.4 | 8.71% (active) | 67.6% | 44.6% | 9.26% (active) | 62.5% | 31.7% | -6.3% (active) | 64.7% | 66.8% | 3.55% (active) | 68.6 | 31.9%
C#CCn1cc(/C=N/Nc2nc(-c3ccc(Br)cc3)cs2)c2ccccc21 | 86.7% | 94.7% | 93.6% | 97.5% | 97.3% | 88.9% | 88.9% | 97 | 105% | 115% | 114% | 110% | 100% | 95.8% | 105% | 108% | 97.6% | 93% | 105 | 93.9%
CCN(CC)S(=O)(=O)c1ccc(-c2nc(C(Cl)Cl)nc3cc(-c4ccc(F)cc4)nn23)cc1 | 21.7% | 77.3% | 41.4% | 10.3% | 10.2% | -3.41% (active) | 79.3% | 17.8 | 76.5% | 8.9% (active) | 16% | 34.6% | 57.6% | 1.34% (active) | -30.2% (active) | 48.5% | 32.6% | 18.4% | 67.7 | 47.1%
CC(Nc1c(C#N)cnc2ccc(-c3cncc(O)c3)cc12)c1ccccc1 (stereo not given) | 1.12% (active) | 2.59% (active) | -36.8% (active) | 5.27% (active) | 0.377% (active) | -3.64% (active) | -43.4% (active) | 15.9 | -1.52% (active) | 57.6% | 3.93% (active) | 15.3% | -34.1% (active) | 14.4% | -24.6% (active) | 2.54% (active) | -13% (active) | 0.714% (active) | 18.2 | 4.07% (active)
NC1C2CCC1CN(c1cnc(C(=O)Nc3cc(F)cc4cccnc34)cn1)C2 (stereo not given) | 75.1% | 75.7% | 84.3% | 81.2% | 68.1% | 47.9% | 72.3% | 68.6 | 67% | -0.393% (active) | 71.2% | 3.9% (active) | 49.5% | 39.4% | 61.6% | 73.5% | 76.3% | 64.6% | 98.3 | 48.4%
O=S(=O)(Oc1ccc(-c2cn3ccoc3n2)cc1)c1cccc(C(F)(F)F)c1 | 98% | 93.5% | 102% | 104% | 104% | 91.7% | 90.3% | 99.6 | 99.9% | 115% | 101% | 101% | 98.6% | 102% | 98.2% | 102% | 90.4% | 94.3% | 101 | 105%
COC(=O)CCCNCCCn1ccc2cc(NCc3cccc(-c4ccccc4)c3C)ccc21 | 61.9% | 69.7% | 97.6% | 81.9% | 81.8% | 22.3% | 91.7% | 84.9 | 74.2% | 64.4% | 86.2% | -1.36% (active) | 75.2% | 68.3% | 71.9% | 82.9% | 64.5% | 77.8% | 81.6 | 68.1%
